Screening data: PubChem, National Center for Advancing Translational Sciences (NCATS)
Most compounds without a hit are left out; they make up all but 3.2% or so of the library.
HEK293 tox: cytotoxicity counter-screen for GLP-1 receptor inverse agonists | HEK293 cAMP-luciferase reporter cells, luminescence, 24 h | Potency, µM (highest dose often 38.3 µM), for the others: at the highest dose activity change, negative = inhibition, hits mostly inhibitors | hit rate 0.13% among 410,000;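 also: loss of luciferase light is scored as toxicity; % is scaled to controls: 0 for no effect and ±100 for the full control effect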
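Cells in DMEM/10% Nu serum/1% pen-strep, 1536-well format. Pre-incubated 12 h, dosed with 23 nL compound, incubated a further 24 h. Luciferase detection, 12 min at room temp, luminescence.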
ClpP mod: qHTS Assay for Activators of ClpP; ATP-dependent Clp protease proteolytic subunit (Bacillus subtilis (strain 168)), P80244; purified B. subtilis ClpP, FRET peptide cleavage, 20 min; Potency, µM (highest dose often 57.5 µM), for inactives: at the highest dose activity change, negative = active; hit rate 1.9% among 340,000; AID 651965, 2013; active = well fitted falling curve with a large enough effect; inconclusive = small, poorly fitted or top-dose-only effect; inactive = no such curve, though single readings can be large or run the other way; also: the source files actives as falling curves though it sought activators and does not explain the sign; nearly all actives have a fitted effect of over 65% in size
Target sequence (P80244 whole entry, looked up): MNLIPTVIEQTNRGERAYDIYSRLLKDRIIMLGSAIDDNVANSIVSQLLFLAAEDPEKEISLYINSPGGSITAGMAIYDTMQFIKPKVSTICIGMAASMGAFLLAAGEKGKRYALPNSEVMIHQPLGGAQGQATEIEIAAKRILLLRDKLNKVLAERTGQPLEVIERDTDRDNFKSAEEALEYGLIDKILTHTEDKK
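ClpP 10 microg/mL final, pH 8 Tris/KCl buffer with BSA, glycerol, Tween-20; compound pinned in; FRET-FV substrate; RT 20 min; Ex320/Em430; ΔFRET vs ADEP 5.8 microM, DMSO, no enzyme.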
GLP1R ag: agonists of human GLP-1 receptor | P43220 | HEK293 GLP-1R CRE-luciferase, luminescence, 4-6 h; cells express a hypersensitive GLP-1R form | Potency, µM (top dose mostly 45.6 µM), inactives show top-dose activation, actives largely listed as activators | hit rate 0.007% among 380,000 | AID 624172; also: % of control where 0% means no effect
Target sequence (P43220 whole entry, looked up): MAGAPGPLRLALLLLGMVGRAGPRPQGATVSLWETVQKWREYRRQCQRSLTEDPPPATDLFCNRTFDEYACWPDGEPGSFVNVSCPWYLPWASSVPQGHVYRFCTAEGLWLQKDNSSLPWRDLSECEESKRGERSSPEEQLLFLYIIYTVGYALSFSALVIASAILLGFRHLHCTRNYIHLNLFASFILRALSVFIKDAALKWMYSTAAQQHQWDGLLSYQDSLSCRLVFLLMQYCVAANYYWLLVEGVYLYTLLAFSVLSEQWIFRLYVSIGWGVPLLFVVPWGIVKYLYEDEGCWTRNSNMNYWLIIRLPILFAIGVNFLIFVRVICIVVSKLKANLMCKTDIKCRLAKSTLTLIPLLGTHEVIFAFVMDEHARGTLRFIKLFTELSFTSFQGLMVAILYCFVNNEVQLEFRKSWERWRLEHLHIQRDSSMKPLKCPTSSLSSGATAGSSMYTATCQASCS
GLP-1R inv ag: acts as inverse agonist at human GLP-1 receptor; HEK293 GLP-1R CRE-luciferase, luminescence, 24 h; GLP-1R form is constitutively active; Potency, µM (series often up to 38.3 µM), inactives show at the highest dose activity change, negative = inhibition, hits mostly inhibitors; P43220; AID 624417; hit rate 1.6% among 410,000; also: % is scaled to controls: 0 for no effect and ±100 for the full control effect; nearly all actives have a fitted effect of over 55% in size
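Using stably transfected HEK293 (constitutively active GLP-1R, cAMP-luciferase reporter), compounds were incubated 24 hr and luciferase measured by luminescence.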
An asterisk follows results filed as active. Unless noted, calls follow the shape of the dose curve; as a rule, active = well fitted curve in the direction sought with a large enough effect; inconclusive = small, poorly fitted or top-dose-only effect, or another doubt; inactive = no such curve, though single readings can be large; an effect the other way counts as inactive or inconclusive. Potency is read from the fitted curve at half-maximal effect.

How did COc1ccc(C(=O)Nc2ccc3nc(SCc4ccc(C)cc4)sc3c2)cc1 do in these assays?
HEK293 tox: 4%; ClpP mod: 25µM*; GLP-1R inv ag: 2%

How did O=C(O)c1c(Cl)c(Cl)c(Cl)c(Cl)c1-c1c2cc(I)c(=O)c(I)c-2oc2c(I)c(O)c(I)cc12 do in these assays?
GLP1R ag: 0%

What do the screens show for `CCOC(=O)CNc1c(-c2ccc(F)cc2)nc2cnccn12`?
HEK293 tox: inactive; ClpP mod: 25µM*; GLP1R ag: 13%; GLP-1R inv ag: 0%

Results for COc1ccc(OCC(O)CN2CCOCC2)cc1 (centres undefined) ?
HEK293 tox: 6%; ClpP mod: 3%; GLP1R ag: -2%; GLP-1R inv ag: 6%

What do the screens show for `OC(CNCCC1C=Nc2ccccc21)Cn1c2ccc(Cl)cc2c2cc(Cl)ccc21` (centres undefined)?
HEK293 tox: inconclusive; ClpP mod: 28µM*; GLP1R ag: -21%; GLP-1R inv ag: inconclusive

How did CCC(C)NC(=O)c1[nH]c2cc(OC)ccc2c1Sc1ccc(C)cc1 (centres undefined) do in these assays?
HEK293 tox: 4%; ClpP mod: 28µM*; GLP-1R inv ag: inconclusive

What do the screens show for `CCOC(=O)c1ccc(NC(=O)c2cc3sccc3n2Cc2ccc(Cl)cc2)cc1`?
HEK293 tox: -16%; ClpP mod: 4%; GLP1R ag: -2%; GLP-1R inv ag: inconclusive

How did CCC(=O)Nc1nonc1-c1nc2ccccc2n1Cc1ccccc1 do in these assays?
HEK293 tox: -7%; ClpP mod: inconclusive; GLP1R ag: 4%; GLP-1R inv ag: 17%

How did CCOC(=O)C1=C(C)NC(C)=C(C(=O)OC)C1c1ccco1 (centres undefined) do in these assays?
HEK293 tox: -13%; GLP1R ag: 9%; GLP-1R inv ag: 3%

How did CCOC(=O)c1ccc(NC(=O)CSc2nc(-c3ccc(OC)cc3)cc(C(F)(F)F)c2C#N)cc1 do in these assays?
HEK293 tox: 0%; ClpP mod: 4%; GLP-1R inv ag: 4%

What do the screens show for `CCN1C(=O)c2ccccc2Sc2ccc(NC(=O)Nc3cc(C)cc(C)c3)cc21`?
HEK293 tox: -16%; ClpP mod: -2%; GLP-1R inv ag: inconclusive

What do the screens show for `O=C(c1ccc(=O)oc1)N1CCOCC1`?
HEK293 tox: -6%; ClpP mod: 32µM*; GLP1R ag: 0%; GLP-1R inv ag: 0%

How did O=C(O)CCn1cc(/C=C2/NC(=S)N(c3ccccc3)C2=O)c(-c2ccccc2)n1 do in these assays?
HEK293 tox: inconclusive; ClpP mod: 13µM*; GLP1R ag: 2%; GLP-1R inv ag: -5%

How did Cc1nnc(NC(=O)C2CCN(C(=O)c3ccsc3)CC2)s1 do in these assays?
ClpP mod: 2%

Results for Cc1c(C(=O)OCC(=O)N(C)C2CCS(=O)(=O)C2)oc2ccc(Br)cc12 (centres undefined) ?
HEK293 tox: -34%; ClpP mod: -5%; GLP1R ag: 9%; GLP-1R inv ag: -4%

Results for CCN(CC)c1sc(S(=O)(=O)c2ccccc2)nc1S(=O)(=O)c1ccc(C)cc1 ?
HEK293 tox: -5%; ClpP mod: -3%; GLP-1R inv ag: inconclusive

Results for CC(Sc1nnc(CN2CCCC2)n1Cc1ccccc1)C(=O)Nc1ccc(F)c(F)c1F (centres undefined) ?
HEK293 tox: -10%; ClpP mod: 1%; GLP1R ag: 6%; GLP-1R inv ag: 5µM*

Results for CC1CCc2c(sc(NC(=O)CSc3ncn[nH]3)c2C#N)C1 (centres undefined) ?
HEK293 tox: -6%; ClpP mod: 2%; GLP1R ag: 4%; GLP-1R inv ag: -8%

How did CCOc1ccc(/C=C/C(=O)Nc2ccc(OC)cc2[N+](=O)[O-])cc1 do in these assays?
HEK293 tox: -11%; ClpP mod: 10µM*; GLP1R ag: 0%; GLP-1R inv ag: 6%

How did COc1ccc(CCNC(=O)CSc2nnnn2-c2cccc(C(C)=O)c2)cc1OC do in these assays?
HEK293 tox: -2%; ClpP mod: -2%; GLP-1R inv ag: 2%

Results for Cc1ccc(-n2c(=O)[nH]c3cc(C(=O)NCCc4ccccc4)ccc3c2=O)cc1 ?
HEK293 tox: -10%; ClpP mod: inconclusive; GLP-1R inv ag: 1%

What do the screens show for `O=C(Oc1cccc2cccnc12)c1cccc([N+](=O)[O-])c1`?
HEK293 tox: inconclusive; GLP1R ag: 0%; GLP-1R inv ag: inconclusive

Results for COc1ccc2oc(C(=O)NC(C)c3ccccn3)c(C)c2c1 (centres undefined) ?
HEK293 tox: 3%; ClpP mod: 25µM*; GLP1R ag: 1%; GLP-1R inv ag: 26%

Results for OCC1(Cc2cccc(Cl)c2)CCCN(Cc2ccc3cc(F)ccc3n2)C1 (centres undefined) ?
HEK293 tox: -4%; GLP1R ag: 19%; GLP-1R inv ag: 13µM*

Results for Cc1cc(NC(=O)CN2C(=O)NC3(CCCCCC3)C2=O)ccc1Br ?
HEK293 tox: -16%; ClpP mod: 0%; GLP1R ag: 21%; GLP-1R inv ag: 10µM*

Results for CC(=O)c1cn(CC(=O)Nc2ccccc2F)c2ccccc12 ?
HEK293 tox: 7%; GLP1R ag: -1%; GLP-1R inv ag: -10%

How did Cc1c(C)c2cc(Cl)c(O)c(CN3CCCC(C)C3)c2oc1=O (centres undefined) do in these assays?
HEK293 tox: 206%; ClpP mod: 6.3µM*; GLP1R ag: -1%; GLP-1R inv ag: -13%

How did CCOc1ccc(C(=O)Nc2cc(-c3nc4ccccc4[nH]3)ccc2C)cc1[N+](=O)[O-] do in these assays?
HEK293 tox: -9%; ClpP mod: -2%; GLP1R ag: -4%; GLP-1R inv ag: inconclusive

Results for CCN(CC)CCNC(=O)c1ccccc1N ?
HEK293 tox: -12%; ClpP mod: 10µM*; GLP1R ag: 4%; GLP-1R inv ag: 0%

Results for Clc1ccc2oc(-c3cccnc3)nc2c1 ?
HEK293 tox: 21%; ClpP mod: 25µM*; GLP1R ag: 9%; GLP-1R inv ag: 74%

How did Cc1nn(C2CC(O)C(O)C(CO)O2)c(=O)[nH]c1=O (centres undefined) do in these assays?
HEK293 tox: 16%; ClpP mod: 28µM*; GLP1R ag: 1%; GLP-1R inv ag: 12%

Results for Cc1cc(Nc2ccccc2)nc(NCc2ccccc2)n1 ?
HEK293 tox: inconclusive; ClpP mod: -13%; GLP1R ag: 15%; GLP-1R inv ag: 8.9µM*

What do the screens show for `Cc1cc(Br)ccc1NC(=O)C(NS(=O)(=O)c1cccs1)c1ccccc1` (centres undefined)?
HEK293 tox: -9%; ClpP mod: 0%; GLP-1R inv ag: inconclusive

Results for Cc1cccc(NC(=O)CSc2cn(CC(=O)N3CCCCCC3)c3ccccc23)c1 ?
HEK293 tox: 1%; ClpP mod: -1%; GLP-1R inv ag: 8%
